Polio RdRp inh: poliovirus RdRp elongation inhibitors, primary screen, biochemical, fluorescence polarization, total intensity. poliovirus polymerase elongation; active compounds read low. AID 588519, 2011. % elongation, % (compound at 16.7 µg/mL). 0.66% of 150,000 active. Genome polyprotein (Poliovirus type 1 (strain Mahoney)), P03300; in the data active means % elongation below about 90%
Mtb MbtI inh: MbtI salicylate synthase inhibitors, primary screen, biochemical, fluorescence intensity. P9WFX0. purified MbtI enzyme, fluorescence intensity read-out. inhibition, % (concentration not given with the values). 0.89% of 100,000 active. AID 493033, 2011; in the data active means inhibition mostly above about 56%, no sharp cut-off; inactive means mostly below about 77%
MenB inh: M. tuberculosis MenB inhibitors, primary screen, biochemical, absorbance. 1,4-dihydroxy-2-naphthoyl-CoA synthase (Mycobacterium tuberculosis (strain ATCC 25618 / …. MenB enzyme assay, absorbance read-out. inhibition, % (no concentration beside the values). 0.43% of 100,000 active; in the data active means inhibition above about 21%, passing the limit was not always enough
Target sequence (P9WNP5 whole entry, looked up): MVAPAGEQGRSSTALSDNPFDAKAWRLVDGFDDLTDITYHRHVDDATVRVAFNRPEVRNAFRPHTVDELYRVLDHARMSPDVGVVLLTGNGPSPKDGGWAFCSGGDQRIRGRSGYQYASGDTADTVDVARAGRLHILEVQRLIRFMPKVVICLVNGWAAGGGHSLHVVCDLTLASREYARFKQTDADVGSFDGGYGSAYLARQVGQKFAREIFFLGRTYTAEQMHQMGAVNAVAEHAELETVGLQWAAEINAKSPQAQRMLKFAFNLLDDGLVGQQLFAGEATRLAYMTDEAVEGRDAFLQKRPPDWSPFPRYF
AID504770: growth inhibition of E. coli YBA685, primary screen, V. cholerae RctB inhibitors. E. coli YBA685 rctB-dependent plasmid, OD600 growth, 3 h; active compounds read low. z-score (concentration not given with the values). 0.27% of 130,000 active; in the data active means z-score below about -2, passing the limit was not always enough
Of the large screens only hits and unclear results are named; the others gave an inactive call. Compounds with a hit are over-represented: about 1.4% of the library has one in this group of screens.

O=C(OCC1COc2ccccc2O1)c1cc2ccccc2[nH]1 (configuration not stated)	none
Cn1cc(C(=O)CSc2nnc(-c3ccoc3)c(-c3ccoc3)n2)c2ccccc21	none
Cc1[nH]c(=S)n(C2CCCCC2)c1C	none
O=C(COc1ccccc1)Nc1nc2ccccc2n1CCN1CCCCC1	none
Brc1ccc(-c2csc(NN=C3CCCC3)n2)cc1	Mtb MbtI inh 79.8
O=C(O)CSC1=NC2CCCCC2N1 (configuration not stated)	MenB inh 33
CCc1nnc(NC(=O)CC2CC3CCC2C3)s1 (configuration not stated)	none
O=c1c2ccccc2nnn1CSC(=S)N1CCCC1	none
Cc1oc2ccccc2c1-c1ccc2ccccc2n1	none (no result: Mtb MbtI inh)
CCN(CC)CCNc1nc2c(c(=O)n(C)c(=O)n2C)n1Cc1ccc(F)cc1	none (no result: Polio RdRp inh, MenB inh)
S=c1nc(Cc2ccc(Cl)cc2)[nH][nH]1	Mtb MbtI inh 97.0
C[N+]1(C)CCOC12CCCCC2	MenB inh 45.4
CC1(NS(C)(=O)=O)CC=CC1	MenB inh 29
CC1(C)CC(NCc2cccnc2)=CC(=C(C#N)C#N)C1	none
Cc1oc(C(C)(C)C)cc1-c1cc(N)n(-c2ccc(I)cc2)n1	none
CC(=O)OC[C@H]1O[C@@H](n2ncc(=O)[nH]c2=O)[C@H](OC(C)=O)C1OC(C)=O (some centres not stated)	none
CCCOc1ccc(C=Nc2ccc(N3CCN(C)CC3)cc2C)c(O)c1	none
COc1ccc(CCNC(=O)c2ccc3c(c2)N(Cc2ccccc2)C(=O)c2ccccc2S3=O)cc1OC (configuration not stated)	Polio RdRp inh -15.0 (no result: Mtb MbtI inh, MenB inh, AID504770)
CSc1nc(-c2ccco2)nn1S(C)(=O)=O	Mtb MbtI inh 84
CC1COc2c(N3CCN(C)CC3)c(F)cc3c(=O)c(C(=O)OCc4ccccn4)cn1c23 (configuration not stated)	AID504770 -4.55
O=C(O)CSC1=NCCCN1	none
c1ccc(-c2ccc(-c3ccccn3)nc2)nc1	AID504770 -2.35 (no result: Polio RdRp inh, Mtb MbtI inh, MenB inh)
O=C(OCCSc1ccc(Cl)cn1)c1cccc(Cl)c1	none (no result: Polio RdRp inh, Mtb MbtI inh, MenB inh)
O=C(O)C1CSC(c2ccncc2)=N1 (configuration not stated)	MenB inh 90.1
O=C1C=CC(=O)c2c(Cl)ccc(Cl)c21	AID504770 -2
COC(=O)C1=C(N)OC2=C(C(=O)CCC2)C1c1ccc(OC)cc1 (configuration not stated)	MenB inh 36.5
COc1ccc(OC)c(NC(=S)NCCN2CCOCC2)c1	none
COc1ccccc1CNC(=O)c1ccccc1SC	Mtb MbtI inh 59
Cc1cnc(C(=O)OCC(=O)c2ccc3[nH]c(=O)[nH]c3c2)cn1	none
C=C(C)CNC(=S)Nc1cc(Cl)ccc1Sc1nncn1C	Mtb MbtI inh 79.2
COC(=O)c1c(NC(=O)/C(C#N)=C/c2ccco2)sc(C)c1C	Mtb MbtI inh 82.3
CCOc1ccc(CCNC(=O)c2cnc3sc(N4CCCCCC4)nn3c2=O)cc1	none (no result: Mtb MbtI inh, MenB inh, AID504770)
COC(=O)c1nn(-c2ccc(OC)cc2)c(=O)c2c(N)sc(C)c12	Polio RdRp inh 83, Mtb MbtI inh 77
O=C(Cn1nnc(-c2ccccc2)n1)c1ccc(S(=O)(=O)N2CCCCC2)cc1	none
O=C(O)Cn1cc(C=C2C(=O)NC(=O)NC2=O)c2ccccc21	none (no result: Mtb MbtI inh)
Cc1cccc2c1SC1CCCCC1OC(=O)N2 (configuration not stated)	none
O=C(NC1CCCC1)C1CCN(c2ccccc2)C1=O (configuration not stated)	none
Ic1ccc(Nc2nc3nonc3nc2N/N=C\c2ccco2)cc1	MenB inh 28.9
CCC(C(=O)N1CCN(c2ccccc2)CC1)n1nc(C)c2sc3ccccc3c2c1=O (configuration not stated)	Polio RdRp inh 90 (no result: Mtb MbtI inh, MenB inh, AID504770)
Cc1ccccc1NC(=O)N1CCCC(c2nc(-c3ccc(F)cc3)no2)C1 (configuration not stated)	MenB inh 29.2
COc1cc(NC(=O)CS)cc(OC)c1	Mtb MbtI inh 90
Cc1ccc(N2C(=O)C3CN4CCCN4C3C2=O)cc1 (configuration not stated)	none
O=C1N=C(N2CCCCC2)S/C1=C\c1cccs1	none (no result: Mtb MbtI inh)
Cc1ccc(C(=O)c2ccc(C)c(C)c2)cc1C	none

Source: PubChem
